Here are results for five compounds from PubChem BioAssay.

Activity calls are given as the source filed them. Unless noted, no rule for the calls is given here.

Assay [1] concerns Wnt5a (protein binding on small-molecule microarray). The assay can be described thus: small molecules binding Wnt5a protein – biophysical, small-molecule microarray, 635/667 nm fluorescence, primary screen (AID 1142).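 Also: fluorescence read at 667 nm with signal to noise per printed feature.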 The settings on record: 635 nm fluorescence, higher = more signal.
The nature of assay [2]: ATP-based viability of Huh7 replicon cells – cell-based, CellTiter-Glo luminescence, basal, 48 h, cytotoxicity control for HCV replication inhibitor project, primary screen (AID 1143).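 Also: Huh7 hepatoma cells carrying a hepatitis C replication reporter with no stimulus; test concentration not given here.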 The settings on record: higher = more signal, called active from +8 up or from −8 down.
Assay [3] is described as follows: Pseudomonas biofilm growth suppression – PAO1 strain, BacTiter-Glo luminescence, LB-PBS, primary screen (AID 1144). The settings on record: P. aeruginosa PAO1 biofilm, 12 h, higher = more signal.
A short description of assay [4]: basal CRE-LacZ reporter activity in PC12 – cell-based, unstimulated, primary screen (AID 1145). The note with it: no forskolin, luminescence, 4.5 h, higher = more signal, called active from +8 up or from −8 down.
The nature of assay [5]: forskolin-driven CRE-LacZ activity in PC12 – cell-based, CRE-LacZ reporter, forskolin-stimulated, primary screen (AID 1146).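 Also: PC12 cells with 6xCRE LacZ reporter stimulated by forskolin 10 µM; beta-galactosidase reporter signal reflecting CREB driven transcription.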 The note with it: luminescence, 4.5 h, higher = more signal, called active from +8 up or from −8 down.
Assay [6] concerns the target Streptavidin (Streptomyces avidinii) (UniProt P22629). The experiment in a line: compounds binding control protein streptavidin – biophysical, small-molecule microarray, 635/667 nm fluorescence, artefact control for SMM compound annotation, primary screen (AID 1147).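 Also: signal reflects streptavidin binding to arrayed compounds as a control protein.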 The note with it: higher = more signal.
Assay [7] can be described thus: probe aInhba binding on compound microarray – biochemical, small-molecule microarray, 635/667 nm fluorescence, primary screen (AID 1148).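 Also: score merges 667nm spot fluorescence with signal-to-noise for antibody binding to printed compounds.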 The settings on record: higher = more signal.
Assay [8] concerns the target Torsin-1A (Homo sapiens) (UniProt O14656). The assay can be described thus: TOR1A wild-type binding on microarray – cell lysate, small-molecule microarray, lysate, 635/667 nm, primary screen (AID 1149). The note with it: COS7 hTOR1A-WT lysate, 635 nm fluorescence, higher = more signal.
Assay [9] shares this target. The experiment in a line: torsin A mutant lysate binding on microarrays – cell lysate, small-molecule microarray, COS7 lysate, 635/667 nm fluorescence, primary screen (AID 1150).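 Also: score pools 667 nm emission and signal to noise measuring lysate protein binding.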 The settings on record: COS7 hTOR1A mutant lysate, 635 nm fluorescence, higher = more signal.
Assay [10] has as its system Sonic hedgehog protein (Shh). The experiment in a line: Sonic hedgehog microarray binding compounds – biochemical, small-molecule microarray, 635/667 nm fluorescence, primary screen (AID 1151).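 Also: Shh protein binding to compounds spotted on small-molecule microarray slides; score combines spot fluorescence intensity with signal-to-noise across triplicate slides.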 The note with it: 635 nm fluorescence, higher = more signal.

Torsin-1A (Homo sapiens), sequence (O14656 whole entry, looked up): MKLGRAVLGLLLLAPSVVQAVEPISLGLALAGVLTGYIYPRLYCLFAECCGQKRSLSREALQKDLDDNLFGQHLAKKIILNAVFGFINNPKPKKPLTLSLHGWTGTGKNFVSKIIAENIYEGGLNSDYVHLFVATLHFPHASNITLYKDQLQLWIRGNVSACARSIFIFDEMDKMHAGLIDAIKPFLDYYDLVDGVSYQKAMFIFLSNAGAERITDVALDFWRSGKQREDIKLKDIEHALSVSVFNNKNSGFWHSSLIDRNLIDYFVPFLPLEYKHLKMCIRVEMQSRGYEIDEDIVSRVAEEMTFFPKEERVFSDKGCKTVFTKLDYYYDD
Streptavidin (Streptomyces avidinii), sequence (P22629 whole entry, looked up): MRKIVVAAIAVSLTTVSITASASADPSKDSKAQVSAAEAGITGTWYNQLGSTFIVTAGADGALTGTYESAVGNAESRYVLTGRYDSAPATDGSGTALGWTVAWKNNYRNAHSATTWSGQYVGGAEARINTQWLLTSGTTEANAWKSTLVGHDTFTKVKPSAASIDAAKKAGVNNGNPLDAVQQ

Regarding `CN(C)C(=O)[C@@]1(Cc2ccccc2)COC(c2ccc(OCCCO)cc2)=N1`, the composite z-score in [1] is -0.243; in [6], 0.142; in [7], -0.661; in [8], 0.0565; in [9], -0.22; in assay [10], -0.618. The z-score in assay [2] is -2.58 (inactive); in assay [3], 0.59 (inactive); in [4] it was 1.74 (inactive); in assay [5] it was -1.3 (inactive).

In the case of `Cc1cccc([C@H]2C[C@H]3C(I)=C[C@@H]2C(=O)[C@]32CO2)c1`, the composite z-score in [1] was -0.243; in assay [6] it was -0.0548; in [7], -0.0762; in assay [8], -0.404; in [9], -0.481; in assay [10], 0.0299. The z-score in assay [2] is -0.478 (inactive); in assay [3], -0.209 (inactive); in [4], 1.76 (inactive); in assay [5] it was 1.56 (inactive).

For the compound `C=C[C@@H](OC)[C@H](OC(=O)Nc1ccc(SC)cc1)c1ccc(OCCO)cc1`, the composite z-score is 0.502 in [1]; 0.22 in assay [6]; -0.071 in [7]; 0.615 in assay [8]; 0.8 in assay [9]; 1.2 in assay [10]. Besides, the z-score in [2] is -2.53 (inactive); in [3], -0.918 (inactive); in assay [4], 9.77 (active); in assay [5] it was 0.136 (inactive).

Turning to `NCCCCCNC(=O)[C@H]1C[C@H]2C(=O)N[C@@H](Cc3ccccc3)C(=O)N2[C@H]1c1ccc(O)cc1`, the composite z-score in assay [1] stood at 0.234; in [6], 1.13; in [7], 0.641; in assay [8], 0.756; in [9], 0.842; in [10], 0.313. The z-score in assay [2] is 0.169 (inactive); in [3], -0.0304 (inactive); in assay [4], 0.0124 (inactive); in assay [5] it was -0.622 (inactive).

As to `C=C(CCCC)C(=O)CC[C@H](OC(C)=O)c1ccc(OCCO)cc1`, the composite z-score in [1] is -0.624; in [6], 0.519; in assay [7], -0.308; in assay [8], -0.822; in assay [9], -0.514; in assay [10] it was -0.0938. In addition, the z-score in assay [2] was -7.16 (inactive); in assay [3], -1.17 (inactive); in [4] it was 5.09 (inactive); in [5] it was -0.361 (inactive).
